# Test results published in the supplement of paper PMC8728848.
# This excerpt belongs to a sample that is enriched for the strongest signals.
# Columns and labels:
# Test in all cases: glycan array binding signal (z-score within array); higher = stronger binding
# Conditions in all cases: glycan notation: IUPAC condensed, linker removed
# Fuc(a1-2)Gal(b1-3)GalNAc = target: Fuc(a1-2)Gal(b1-3)GalNAc
# Outline: (§1)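 The binding signal is a Z-score computed within each array and averaged over linkers. Arrays of the same protein sequence at different concentrations or buffers were also averaged together. Data originate from 3228 arrays in the Consortium for Functional Glycomics database, kept only where the protein sequence was available.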
# [1] = target: Fuc(a1-2)Gal(b1-3)GalNAc(b1-3)Gal
# Outline: as §1
# [2] = target: Fuc(a1-2)Gal(b1-3)GalNAc(b1-3)Gal(a1-4)Gal(b1-4)Glc
# Outline: as §1
# Fuc(a1-2)Gal(b1-3)GlcNAc = target: Fuc(a1-2)Gal(b1-3)GlcNAc
# Outline: as §1
# [3] = target: Fuc(a1-2)[GalNAc(a1-3)]Gal(b1-4)[Fuc(a1-3)]GlcNAc
# Outline: as §1
# Gal(a1-3)Gal(b1-3)GlcNAc = target: Gal(a1-3)Gal(b1-3)GlcNAc
# Outline: as §1
# [4] = target: Gal(b1-3)GalNAc(b1-3)Gal(a1-4)Gal(b1-4)Glc
# Outline: as §1
# [5] = target: Gal(b1-3)[Fuc(a1-4)]GlcNAc
# Outline: as §1
# [6] = target: Gal(b1-3)[Fuc(a1-4)]GlcNAc(b1-3)Gal(b1-4)GlcNAc
# Outline: as §1
# [7] = target: Gal(b1-4)GlcNAc(b1-3)GalNAc
# Outline: as §1
# [8] = target: Gal3S(b1-3)[Fuc(a1-4)]GlcNAc
# Outline: as §1
# GalNAc(a1-3)Gal = target: GalNAc(a1-3)Gal
# Outline: as §1
# [9] = target: GlcNAc(b1-3)[GlcNAc(b1-6)]GalNAc
# Outline: as §1
# GlcNAc(b1-4)GlcNAc = target: GlcNAc(b1-4)GlcNAc
# Outline: as §1
# [10] = target: GlcNAc(b1-6)Gal(b1-4)GlcNAc
# Outline: as §1
# [11] = target: Man(a1-2)Man(a1-2)Man(a1-6)[Man(a1-3)]Man
# Outline: as §1
# [12] = target: Man(a1-2)Man(a1-3)[Man(a1-2)Man(a1-6)]Man
# Outline: as §1
# [13] = target: Man(a1-2)Man(a1-6)[Man(a1-3)]Man(a1-6)[Man(a1-2)Man(a1-2)Man(a1-3)]Man
# Outline: as §1
# [14] = target: Neu5Ac(a2-3)Gal(b1-3)GalNAc(b1-4)[Neu5Ac(a2-3)]Gal(b1-4)Glc
# Outline: as §1
# [15] = target: Neu5Ac(a2-3)Gal(b1-4)GlcNAc(b1-3)Gal(b1-3)GlcNAc
# Outline: as §1
# [16] = target: Neu5Ac(a2-3)Gal6S(b1-4)[Fuc(a1-3)]GlcNAc
# Outline: as §1
# [17] = target: Neu5Ac(a2-6)Gal(b1-4)GlcNAc(b1-2)Man(a1-3)[GlcNAc(b1-2)Man(b1-4)GlcNAc(b1-2)Man(a1-6)]Man(b1-4)GlcNAc(b1-4)GlcNAc
# Outline: as §1
# Neu5Ac(a2-6)GalNAc = target: Neu5Ac(a2-6)GalNAc
# Outline: as §1
# [18] = target: Neu5Ac(a2-8)Neu5Ac(a2-8)Neu5Ac(a2-8)Neu5Ac(a2-3)[GalNAc(b1-4)]Gal(b1-4)Glc
# Outline: as §1
# Neu5Ac(b2-6)GalNAc = target: Neu5Ac(b2-6)GalNAc
# Outline: as §1
binder,measurement,setting,value
"Glycodelin A (Homo sapiens), P09466 (protein) MLCLLLTLGVALVCGVPAMDIPQTKQDLELPKLAGTWHSMAMATNNISLMATLKAPLRVHITSLLPTPEDNLEIVLHRWENNSCVEKKVLGEKTENPKKFKINYTVANEATLLDTDYDNFLFLCLQDTTTPIQSMMCQYLARVLVEDDEIMQGFIRAFRPLPRHLWYLLDLKQMEEPCRF",glycan array binding signal (z-score),Fuc(a1-2)Gal(b1-3)GalNAc,-0.421
same,glycan array binding signal (z-score),[1],-0.414
same,glycan array binding signal (z-score),[2],-0.485
same,glycan array binding signal (z-score),Fuc(a1-2)Gal(b1-3)GlcNAc,-0.318
same,glycan array binding signal (z-score),[3],-0.439
same,glycan array binding signal (z-score),Gal(a1-3)Gal(b1-3)GlcNAc,4.32
same,glycan array binding signal (z-score),[4],-0.473
same,glycan array binding signal (z-score),[5],0.183
same,glycan array binding signal (z-score),[6],1.52
same,glycan array binding signal (z-score),[7],-0.373
same,glycan array binding signal (z-score),[8],3.69
same,glycan array binding signal (z-score),GalNAc(a1-3)Gal,-0.099
same,glycan array binding signal (z-score),[9],-0.397
same,glycan array binding signal (z-score),GlcNAc(b1-4)GlcNAc,-0.002
same,glycan array binding signal (z-score),[10],-0.5
same,glycan array binding signal (z-score),[11],-0.508
same,glycan array binding signal (z-score),[12],-0.43
same,glycan array binding signal (z-score),[13],-0.427
same,glycan array binding signal (z-score),[14],-0.406
same,glycan array binding signal (z-score),[15],-0.449
same,glycan array binding signal (z-score),[16],-0.448
same,glycan array binding signal (z-score),[17],2.02
same,glycan array binding signal (z-score),Neu5Ac(a2-6)GalNAc,4.31
same,glycan array binding signal (z-score),[18],4.64
same,glycan array binding signal (z-score),Neu5Ac(b2-6)GalNAc,3.68
